Each structure is given as a SMILES string. The whole screen tested about 310,000 compounds, of which about 3,900 (1.3%) were called active.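 How the source made its calls: active means calcium-response B-score plate-corrected more than 3 library SD below zero, starting fluorescence within 5 deviations, no agonist response on first addition; inactive means the rest.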 What follows is part of a selection rich in actives, with near analogues and random picks from the rest.

The target in the assay is Mas-related G-protein coupled receptor member X1 (Homo sapiens) (UniProt Q96LB2). The assay can be described thus: antagonists of human MrgX1 receptor, primary screen, HEK293 cells, Fluo-4 calcium flux (AID 588676).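 On B-score: peak minus trough fluorescence over baseline after final BAM8-22 challenge near maximal dose.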 Conditions: Fluo-4, BAM8-22 antagonism, at 10 µM; hits give low values. A general note: A change in cytosolic calcium serves as a functional read-out for many receptors and channels.
Sequence of Mas-related G-protein coupled receptor member X1 (Homo sapiens) (Q96LB2 whole entry, looked up): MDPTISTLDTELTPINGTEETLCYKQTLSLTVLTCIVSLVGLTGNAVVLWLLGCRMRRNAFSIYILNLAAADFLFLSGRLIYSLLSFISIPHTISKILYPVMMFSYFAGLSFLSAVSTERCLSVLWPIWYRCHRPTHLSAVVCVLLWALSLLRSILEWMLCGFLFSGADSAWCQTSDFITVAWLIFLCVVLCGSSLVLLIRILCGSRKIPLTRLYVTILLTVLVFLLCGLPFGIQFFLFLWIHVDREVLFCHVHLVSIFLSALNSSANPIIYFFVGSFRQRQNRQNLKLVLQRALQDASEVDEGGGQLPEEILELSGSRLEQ
Turning to `CCN(CC)c1ccc(C2C3CCCCC3(O)CCN2CC(=O)Nc2ccccc2)cc1` (stereo not drawn), the B-score was -5.44 (active).

In the case of `CCCCn1c(N)c(N(CC(C)C)C(=O)c2ccc(-n3c(C)ccc3C)cc2)c(=O)[nH]c1=O`, the B-score entry is “inactive”. With `CN1CCC(=O)N([C@H](CO)Cc2ccccc2)CC1` the entry was “inactive”. With `CN1C(CC(=O)Nc2ccc(Br)cc2)c2ccccc2CC1(C)C` (stereo not drawn) the figure was -5.82 (active). With `O=C(NCCc1c[nH]c2ccccc12)c1cccc(Br)c1` the entry was “inactive”; with `Cc1ccc(CNC(=O)CCNS(=O)(=O)c2ccc(Br)s2)cc1`, “inactive”.

On to `Cc1cc(Br)ccc1NC(=O)c1sc2ncn(CC(=O)N3CCN(c4ccccn4)CC3)c(=O)c2c1C`, for which the B-score result is “inactive”. The entry for `COc1cccc(-n2c(Cc3cc(=O)[nH]c(=O)[nH]3)nnc2SCC(=O)Nc2ccccc2)c1` is “inactive”. The entry for `CC(CCc1ccccc1)NC(=O)c1cnc(Cl)c(Cl)c1` (stereo not drawn) is “inactive”; for `OCC1(Cc2ccccc2C(F)(F)F)CCN(Cc2cccc3cnccc23)CC1` it is -7.22 (active). The entry for `Cc1ccc(S(=O)(=O)Nc2nc3ccccc3nc2N2CCc3ccccc3C2)cc1` is “inactive”.

With `OC(c1ccccc1)c1nccn1Cc1ccccc1` (stereo not drawn), the B-score result is “inactive”.

In the case of `CCN(CC)c1ccc(NC(=O)CN2CCN(c3ccccn3)CC2)cc1`, the B-score entry was “inactive”.

On to `O=C(CSCc1ccc([N+](=O)[O-])cc1)NCCSCc1ccccc1`, for which the B-score entry was “inactive”. With `Cc1ccc2cc3cc(C(=O)N4CCCCCC4)oc3nc2c1` the entry was “inactive”. As to `Cc1nc(N2CCN(c3ccccn3)CC2)c2c(C)c(C(=O)Nc3ccc(F)cc3)sc2n1`, the B-score entry is “inactive”. `CCOc1ccc(NC(=O)Nc2ccc(N(C)C(C)=O)cc2)cc1`: the B-score result was “inactive”. With `O=C(Nc1ccc(C(=O)O)c(O)c1)c1ccccc1` the entry was “inactive”; with `CCOc1ccc(NC(=O)CCNC(=O)c2ccc(Br)cc2)cc1`, -4.98 (active).

For the molecule `O=C(/C=C/c1ccc(N2CCOCC2)cc1)c1ccccc1`, the B-score entry was “inactive”. With `OC(COc1ccc2ccccc2c1)Cn1cncn1` (stereo not drawn), the B-score result was “inactive”. Regarding `Clc1ccc(-c2nnc(-c3ccccc3)nc2N2CCSCC2)cc1`, the B-score entry was “inactive”. The figure for `O=C(c1ccc(O)cc1)c1ccc(C(=O)O)c(C(=O)O)c1` is -10.2 (active); for `COc1ccc(S(=O)(=O)N2CCOCC2)c(C)c1C` it is -6.44 (active). With `CCn1ccnc1CN(C)C(=O)c1cc(COc2ccc(Cl)cc2OC)on1` the entry was “inactive”; with `O=C(NCc1ccc2c(c1)OCO2)c1sccc1Br`, “inactive”.

For `O=C(CN1CCN(c2ccccn2)CC1)NC1CCCCC1`, the B-score was -5.03 (active).

Turning to `O=C(CSc1ncccn1)NC(=O)NCc1ccccc1`, the B-score was -6.78 (active). The entry for `O=C(NCCN1CCOCC1)c1ccc(/C=C2\Sc3ccccc3N(Cc3ccc(F)cc3)C2=O)cc1` is “inactive”. With `Nc1cccc(S(=O)(=O)Nc2ccc(SC(F)F)cc2)c1` the entry was “inactive”; with `Cc1cc(C)cc(N(CC(=O)NC2CCCC2)C(=O)CCC(=O)Nc2nccs2)c1`, “inactive”; with `CCOC(=O)CNC(=O)CSc1nnc(COc2ccc(Cl)cc2)n1CC`, “inactive”. For `COc1ccc(C(=S)Nc2ccccc2)cc1`, the B-score result was “inactive”. The entry for `O=C(O)CN1c2cccc3cccc(c23)S1(=O)=O` is “inactive”; for `COc1cc(C2/C(=C(\O)c3ccc4c(c3)CC(C)O4)C(=O)C(=O)N2Cc2ccco2)ccc1O` (stereo not drawn) it is -5.81 (active); for `C=CC[n+]1c(-c2ccc(C)cc2)csc1NNC(=O)Nc1ccccc1` it is “inactive”.

On to `CC(Nc1nc(C(F)(F)F)nc2ccccc12)c1cccs1` (stereo not drawn), for which the B-score entry was “inactive”. As to `Cc1cccc(N2CCN(C(=O)C3CCN(S(=O)(=O)c4cnc[nH]4)CC3)CC2)c1C`, the B-score result is “inactive”. With `Cc1ccc(N2C(=O)CC(NCc3ccc4c(c3)OCO4)C2=O)cc1Cl` (stereo not drawn) the entry was “inactive”; with `Cc1cccc(CSc2ccc(-c3cccs3)nn2)c1`, “inactive”; with `CC(C)CC(O)C1CCN(C(=O)CCc2nnc(-c3ccc4c(c3)OCO4)o2)CC1` (stereo not drawn), “inactive”. As to `COc1ccc(NC(=O)CN(Cc2ccccc2)S(C)(=O)=O)cc1OC`, the B-score entry was “inactive”. The entry for `Cc1c(CC(=O)NCC(=O)NCC(=O)O)c(=O)oc2cc3oc4c(c3cc12)CCCC4` is “inactive”. With `COc1ccc(-c2ocnc2C(=O)Nc2ccc3c(c2)CCC3)cc1` the entry was “inactive”.

Consider `CCOc1ccc(S(=O)(=O)NCCC(=O)N2CCCCCCC2)cc1`, for which the B-score entry is “inactive”. Consider `O=C(NCc1ccccn1)c1ccc2nc(-c3ccco3)c(-c3ccco3)nc2c1`, for which the B-score entry was “inactive”. With `O=C(COC(=O)c1ncc(Cl)c(Cl)c1Cl)NCc1cccs1` the entry was “inactive”; with `Cc1nc(N2CCN(c3ccccn3)CC2)c2c(C)c(C(=O)Nc3ccc(F)c(Cl)c3)sc2n1`, -5.65 (active). For the molecule `Cc1ccccc1NC(=O)Cn1cc(C(=O)C2CC2)c2ccccc21`, the B-score entry was “inactive”. With `CCOc1ccc(CCNC(=O)C2CCN(c3ccc(N4CCOCC4)nn3)CC2)cc1OCC` the entry was “inactive”. For `CC1(C)Cc2cccc(OCC(=O)Nc3nccs3)c2O1`, the B-score entry is “inactive”. The entry for `Cc1nc2ccccc2nc(C)c1=NOCc1ccc(Cl)cc1Cl` is “inactive”; for `CC(C)(C)c1ccc(/C=C/C(=O)Nc2ncccn2)cc1` it is “inactive”; for `c1ccc(COc2ccccc2CNCc2cccnc2)cc1` it is -6.34 (active). The entry for `C/C=C/C=C/C(=O)OCC(=O)Nc1ccc(Cl)cc1` is “inactive”; for `O=C(C1=C[C@H](C2CC2)C[C@H](OCc2ccc(CO)cc2)O1)N1CCN(Cc2ccccc2)CC1` it is “inactive”; for `Cc1cc(Nc2cc(N3CCN(C)CC3)nc(Sc3ccc(NC(=O)C4CC4)cc3)n2)n[nH]1` it is -6.92 (active). Consider `COc1ccc(-c2noc(C(C)NS(=O)(=O)c3ccc(NC(C)=O)cc3)n2)cc1` (stereo not drawn), for which the B-score result was “inactive”.

`COc1cccc2cc(/C(C)=N/NC(=O)c3ccco3)oc12`: the B-score result is “inactive”. With `N#CC1=C(N)C(C#N)(C#N)[C@H](c2ccsc2)[C@H]2COCC=C12` the entry was “inactive”. The entry for `COc1ccc(OCCCC(=O)OC(C)C(=O)Nc2ccccc2[N+](=O)[O-])cc1` (stereo not drawn) is “inactive”. The figure for `Cc1nn(-c2ccccc2)c(C)c1NC(=O)COc1ccc(Cl)cc1Cl` is -5.44 (active).

For the molecule `Cc1ccc(C)c(NC(=O)C2Cc3ccccc3CN2C(=O)OCc2ccccc2)c1` (stereo not drawn), the B-score result was “inactive”.

In the case of `Cc1nn(-c2ccccc2)c2c1C(c1ccc(F)cc1)C(C#N)=C(N)O2` (stereo not drawn), the B-score was -13.4 (active). The entry for `CCOC(=O)c1c(S(=O)(=O)Nc2cccc(Cl)c2)c(C)n(C)c1C` is “inactive”.

In the case of `CC1(C)CC(=O)C(N=Nc2c(F)cccc2F)=C(O)C1`, the B-score result was “inactive”. The entry for `COC(=O)[C@@H]1CC[C@H](C)[C@@H](c2ccc(C)cc2)N1C(=O)c1ccc(/C=N/O[C@H](C)c2cn([C@@H]3COC[C@H]3O)nn2)cc1` is “inactive”; for `O=C(Nc1ccc(Cl)cc1)C1c2cccc[n+]2CC(=O)N1Cc1ccc2c(c1)OCO2` (stereo not drawn) it is -6.48 (active); for `COc1cc(CCC(=O)Nc2ccncc2Cl)cc(OC)c1OC` it is -6.22 (active). In the case of `Cc1ccc(N2C(=O)C3C4C=CC(CC4)C3C2=O)cc1Br` (stereo not drawn), the B-score entry is “inactive”. The entry for `CCCCCCCCC(=O)NCCOc1ccccc1` is “inactive”; for `COCCN(Cc1cc2cc3c(cc2nc1Cl)OCO3)C(=O)c1cccc(C)c1` it is “inactive”. With `O=[N+]([O-])c1ccc2c(c1)Nc1nc3ccccc3nc1N2` the figure was -4.67 (active); with `COc1ccc(S(=O)(=O)N2CCC(C(=O)NCCC(=O)NCc3cccc(OC)c3)CC2)cc1`, “inactive”; with `Cc1cccc(-[n+]2c(-c3cccc(Br)c3)[nH]c3nc4ccccc4nc32)c1`, “inactive”. For `CCOc1ccc(CC(=O)Nc2ccc(S(=O)(=O)Nc3cc(C)on3)cc2)cc1OCC`, the B-score was -7.96 (active). With `Cc1cc(F)ccc1S(=O)(=O)Nc1ncnc2scc(-c3ccc(F)cc3)c12` the entry was “inactive”; with `CCOC(=O)c1ccc(NC(=O)c2nc[nH]c2C(=O)N[C@@H](CCCCNC(=O)OC(C)(C)C)C(=O)OC(C)(C)C)cc1`, “inactive”; with `CCS(=O)(=O)c1ccc2c(c1)N(S(=O)(=O)c1ccccc1)CC(C(=O)O)O2` (stereo not drawn), -4.74 (active). With `O=C(NCC1CCCO1)c1ccccc1-c1nc(-c2ccccc2Cl)no1` (stereo not drawn) the entry was “inactive”; with `O=C(COc1ncnc2ccccc12)NC(=O)NCc1ccccc1`, “inactive”; with `COc1ccc2cc(-c3[nH]ncc3CNCCn3nc(C)cc3C)ccc2c1`, “inactive”. With `CCOC(=O)C1=C(O)/C(=C/c2cc(C)n(-c3ccccc3)c2C)N=C1C` the figure was -4.95 (active); with `CN1CCN(c2ccccc2NC(=O)COc2ccc(C3CCCCC3)cc2)CC1`, “inactive”.

As to `C=CCn1cnc2scc(-c3ccccc3)c2c1=O`, the B-score entry is “inactive”. On to `CC(OC(=O)CCCOc1ccccc1)C(=O)Nc1ccc(Cl)cn1` (stereo not drawn), for which the B-score entry is “inactive”. For the molecule `CN(C)c1ccc(-n2cccc2/C=N/n2cnnc2)cc1`, the B-score result is “inactive”. With `CC1(C)Cc2cccc(OCC(=O)NCc3ccccc3)c2O1` the entry was “inactive”; with `CCOc1ccc(CCNC(=O)Nc2ccccc2)cc1OCC`, “inactive”; with `Cc1ccc(-c2nn(C(C)(C)C)c3ncnc(N)c23)cc1`, -4.54 (active). The entry for `CC(=O)N(C)c1ccc(NC(=O)Nc2cccc3ccccc23)cc1` is “inactive”. On to `CCSc1nsc(NC(=O)Nc2ccccc2OC)n1`, for which the B-score result was “inactive”.

For `CC1(C)Cc2cccc(OCC(N)=O)c2O1`, the B-score result is “inactive”. With `CC1(C)CC(=O)CC2(C1)NCC(c1ccccc1Cl)c1c2[nH]c2ccccc12` (stereo not drawn) the entry was “inactive”; with `COc1cc2ccccc2cc1C(=O)N(CCN(C)C)c1nc2c(F)cccc2s1`, “inactive”.

`COc1cc(OC)cc(C(=O)NCCCn2ccnc2)c1`: the B-score entry is “inactive”. With `Cc1ccnc(NC(=O)Cn2ccc([N+](=O)[O-])n2)c1` the entry was “inactive”. With `CCOc1ccc(C(=O)N(Cc2ccc(N(C)C)cc2)C2CCS(=O)(=O)C2)cc1` (stereo not drawn) the entry was “inactive”. As to `CCOC(=O)c1nnn2c1nc(N1CCN(c3ccccc3)CC1)c1ccccc12`, the B-score result was “inactive”. On to `CCOc1ccc(CN2CCN(Cc3ccc4cc(F)ccc4n3)CC2CCO)cc1` (stereo not drawn), for which the B-score entry was “inactive”. With `O=C(COc1ccc(Cl)cc1)NC(=S)Nc1ccccc1N1CCOCC1`, the B-score is -5.65 (active). The entry for `Cc1cc(C)c(C#N)c(Nc2cccc(Br)c2)n1` is “inactive”. The entry for `C#CCOCCOCCOCCNc1nc(N2CCN(C(=O)C(Cc3ccc(O)cc3)n3cc(C(N)CC(C)C)nn3)CC2)nc(N2CCN(C(=O)C(Cc3ccc(O)cc3)n3cc(C(N)C(C)CC)nn3)CC2)n1` (stereo not drawn) is “inactive”; for `CCCCCCn1c(CN2CCCC(C)C2)nc2c1c(=O)n(C)c(=O)n2C` (stereo not drawn) it is “inactive”; for `O=C(NC1CCCC1)C(c1ccccn1)N(C(=O)c1csnn1)C1CCCC1` (stereo not drawn) it is “inactive”. With `CCOC(=O)Cn1c(O)c(N=NC(=O)CNC(=O)Cc2ccccc2)c2ccccc21` the entry was “inactive”. Take `COc1ccc([N+](=O)[O-])cc1-c1nc2ccccc2nc1-c1ccccc1`: the B-score result is “inactive”. The entry for `COc1ccccc1C(=O)Nc1nc2nc(-c3ccccc3)cc(=O)n2[nH]1` is “inactive”.
